The values below come from the supplement of paper PMC9334596.

This assay concerns mPer2Luc MEF. Nature of the assay: PER2::LUC luminescence relative to vehicle control (fold of vehicle); higher = higher PER2::LUC reporter signal. To be noted: 10 µM. In a few lines: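 Mouse embryonic fibroblasts carrying the mPer2Luc reporter were seeded at ~3000 cells per well in 384-well plates, 48 h before compounds from commercial libraries were added at 10 μM. Cells were grown in DMEM with 10% FBS at 37 °C and 5% CO2. Luminescence was read with the ONE-Glo luciferase assay system 24 h and 30 h after treatment, followed by an alamarBlue viability assay. The value is PER2::LUC luminescence as fold of vehicle control.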

Values joined by “and” are separate entries in the source; they are usually repeats but may differ in a detail not shown here. Identical values can stand only once. The full ranking holds about 5,300 compounds; the median of “PER2::LUC luminescence relative to vehicle control” is about 0.96, and the highest 2% start at about 1.3. The entries come from a sample that favours the highest values as a whole.

For `CCO/N=C1\c2ccccc2-c2nc(C#N)c(C#N)nc21`, the “PER2::LUC luminescence” value is, setting by setting: (time after treatment 24 h) 0.664; (time after treatment 30 h) 0.619.
On the same counts, the results for `COc1ccc(C2=N[C@@H](c3ccc(Cl)cc3)[C@@H](c3ccc(Cl)cc3)N2C(=O)N2CCNC(=O)C2)c(OC(C)C)c1` (racemic) are 0.971 and 0.948.
On the same counts, the results for `CN1CCN(C2CCC(n3cc(-c4ccc(Oc5ccccc5)cc4)c4c(N)ncnc43)CC2)CC1` (stereo not drawn) are 0.091 and 0.137.
The corresponding values for `CC(=O)N[C@H]1[C@H]([C@H](O)[C@H](O)CO)OC(O)(C(=O)O)C[C@@H]1O` (stereo partly drawn) are 1.03 and 0.921.
Consider `COc1ccc2c(c1)OCc1c-2oc2cc(OC)ccc12`, for which the “PER2::LUC luminescence” value was found to be 1.52 (time after treatment 24 h) and 1.8 (time after treatment 30 h).
On the same counts, the results for `OCC1OC(n2cnc3c(NC4CCCCC4)ncnc32)C(O)C1O` (stereo not drawn) are 0.986 and 1.02.
Regarding `O=C(O)[C@@H]1C[C@H](CP(=O)(O)O)CCN1`, the “PER2::LUC luminescence” value (time after treatment 24 h) was 1.03 and the “PER2::LUC luminescence” value (time after treatment 30 h) is 0.992.
`O=C(O)c1cc(=O)c2ccccc2[nH]1`: the “PER2::LUC luminescence” value turned out to be 1.08 (time after treatment 24 h) and 0.931 (time after treatment 30 h).
Take `CCCCOc1ccc(CC(=O)NO)cc1`: the “PER2::LUC luminescence” value by setting is: (time after treatment 24 h) 1.01; (time after treatment 30 h) 1.01.
In the case of `Clc1ccc(COC(Cn2ccnc2)c2ccc(Cl)cc2Cl)c(Cl)c1` (stereo not drawn), the “PER2::LUC luminescence” value is 1.04 and 0.591 (time after treatment 24 h); 1.29 and 1.01 (time after treatment 30 h).
Regarding `CC1(C)[C@@H](OC(=O)CCC(=O)O)CC[C@]2(C)[C@H]3C(=O)C=C4[C@@H]5C[C@@](C)(C(=O)O)CC[C@]5(C)CC[C@@]4(C)[C@]3(C)CC[C@@H]12`, the “PER2::LUC luminescence” value runs as follows: (time after treatment 24 h) 0.965 and 0.646; (time after treatment 30 h) 0.891 and 1.01.
Turning to `CO/N=C(\C(=O)N[C@@H]1C(=O)N2C(C(=O)[O-])=C(C[n+]3ccc(N)n3CCO)CS[C@H]12)c1csc(N)n1`, the “PER2::LUC luminescence” value came to 1.12 (time after treatment 24 h) and 1.1 (time after treatment 30 h).
On the same counts, the results for `CC(=O)O[C@@H]1C[C@@]23C[C@@]24CC[C@H](O[C@@H]2OC[C@@H](O)[C@H](O)[C@H]2O)C(C)(C)[C@@H]4CC[C@H]3[C@]2(C)C[C@@H]3O[C@]4(C[C@@H](C)[C@@H]3[C@@]12C)O[C@H](O)[C@@]1(C)O[C@@H]41` are 0.888 and 0.982.
The corresponding values for `COc1ccc(CNC(=O)Nc2ncc([N+](=O)[O-])s2)cc1` are 1.35 and 1.27.
For `COC(=O)C1=CO[C@@H](O[C@@H]2O[C@H](CO)[C@@H](O)[C@H](O)[C@H]2O)[C@H]2[C@@H]1C(=O)C[C@@H]2C`, the “PER2::LUC luminescence” value by setting is: (time after treatment 24 h) 0.968; (time after treatment 30 h) 0.979.
On to `CCN(CC)CCOc1ccc(Cc2ccccc2)cc1`, for which the “PER2::LUC luminescence” value (time after treatment 24 h) was determined as 0.811 and the “PER2::LUC luminescence” value (time after treatment 30 h) was found to be 0.893.
The corresponding values for `CN(NC(=O)CC(=O)NN(C)C(=S)c1ccccc1)C(=S)c1ccccc1` are 1.68 and 1.1.
On the same counts, the results for `CN(Cc1ccccc1)c1ccc2cc(C(=O)O)c(=O)oc2c1` are 1.06 and 0.948.
On the same counts, the results for `CCCNC[C@]1(O)[C@H](C)O[C@@H](O[C@H]2[C@H](C)[C@@H](O[C@@H]3O[C@H](C)C[C@H](N(C)C)[C@H]3O)[C@](C)(O)C[C@@H](C)CN[C@H](C)[C@@H](O)[C@](C)(O)[C@@H](CC)OC(=O)[C@@H]2C)C[C@@]1(C)OC` are 1.05 and 0.881.
As to `CC1(C)C2CCC1(C)C(O)C2` (stereo not drawn), the “PER2::LUC luminescence” value reads like this: (time after treatment 24 h) 1.1; (time after treatment 30 h) 0.997.
As to `CCCCC(=O)O[C@]1(C(=O)CO)[C@@H](C)C[C@H]2[C@@H]3CCC4=CC(=O)C=C[C@]4(C)[C@@]3(F)[C@@H](O)C[C@@]21C`, the “PER2::LUC luminescence” value is, setting by setting: (time after treatment 24 h) 0.684 and 0.795; (time after treatment 30 h) 1.37 and 1.15.
Consider `O=C(O)CCC/C=C\C/C=C\C/C=C\C/C=C\CCCCCO`, for which the “PER2::LUC luminescence” value reads like this: (time after treatment 24 h) 0.987; (time after treatment 30 h) 0.936.
The corresponding values for `CS(=O)(=O)c1cc(F)cc2c3c(n(Cc4ccc(Cl)cc4)c12)[C@@H](CC(=O)O)CC3` are 1.13 and 1.09.
The corresponding values for `O=C(O)c1ccccc1Nc1ccccc1` are 1.02 and 0.974.
The corresponding values for `Cc1cc(OCc2nc(-c3ccccc3Cl)cs2)ccc1CCC(=O)O` are 1.11 and 1.28.
Take `COCCCOc1ccnc(C[S+]([O-])c2nc3ccccc3[nH]2)c1C` (stereo not drawn): the “PER2::LUC luminescence” value was 1.15 and 1.39 and 1.44 (time after treatment 24 h); 1.12 and 1.68 and 1.47 (time after treatment 30 h).
Regarding `Cn1cc(-c2ccc3nnc(Sc4ccc5nn(C)cc5c4)n3n2)cn1`, the “PER2::LUC luminescence” value reads like this: (time after treatment 24 h) 0.782; (time after treatment 30 h) 0.785.
On the same counts, the results for `O=C1N=c2ccccc2=C1c1c(O)[nH]c2ccccc12` are 0.942 and 0.677.
The corresponding values for `N#Cc1nccc(Oc2cccc(-c3ccc(CN)cc3)c2)n1` are 0.994 and 1.14.
Consider `COc1ccc2[nH]c([S@@+]([O-])Cc3ncc(C)c(OC)c3C)nc2c1`, for which the “PER2::LUC luminescence” value was 1.02 and 1.01 and 1.11 (time after treatment 24 h); 1.01 and 0.923 and 1.08 (time after treatment 30 h).
As to `O=C1CCC(c2ccccc2)(C2CCN(Cc3ccccc3)CC2)C(=O)N1` (stereo not drawn), the “PER2::LUC luminescence” value was found to be 0.825 (time after treatment 24 h) and 0.82 (time after treatment 30 h).
Consider `Cc1cccc(Oc2nc3c(C)cccn3c(=O)c2C=C(C#N)c2nc3ccccc3s2)c1`, for which the “PER2::LUC luminescence” value is, setting by setting: (time after treatment 24 h) 1; (time after treatment 30 h) 1.04.
As for `COc1ccc(C(=O)/C=C/c2ccccc2)cc1`, the “PER2::LUC luminescence” value (time after treatment 24 h) was 1.25 and the “PER2::LUC luminescence” value (time after treatment 30 h) was determined as 1.28.
On to `COc1ccc(CCN2CN=C(SCc3ccc(Cl)cc3)NC2)cc1OC`, for which the “PER2::LUC luminescence” value worked out at 0.912 (time after treatment 24 h) and 0.83 (time after treatment 30 h).
On the same counts, the results for `C/C(=C\C(=O)Nc1ccccc1C(=O)O)c1ccc2ccccc2c1` are 1.53 and 1.46.
Turning to `Cc1ccccc1CNc1ncnc2c1ncn2[C@@H]1O[C@H](CO)[C@@H](O)[C@H]1O`, the “PER2::LUC luminescence” value came to 1.35 (time after treatment 24 h) and 1.28 (time after treatment 30 h).
The corresponding values for `COC(=O)CC1CC(c2ccc(O)cc2)=NO1` (stereo not drawn) are 1.51 and 1.75.
On the same counts, the results for `C/C=C/C(=O)N1C(=O)OC[C@@H]1Cc1ccccc1` are 0.864 and 0.846.
The corresponding values for `Clc1ccc(N/N=C(/c2ccccc2)c2ccccn2)nc1` are 0.832 and 0.785.
Take `CCN1CCN(Cc2ccc(NC(=O)c3ccc(C)c(/C=C/c4cnc5[nH]ccc5c4OC)c3)cc2C(F)(F)F)CC1`: the “PER2::LUC luminescence” value was 0.349 (time after treatment 24 h) and 0.394 (time after treatment 30 h).
In the case of `CCCCOC(=O)c1ccc(O)cc1`, the “PER2::LUC luminescence” value (time after treatment 24 h) is 1.63 and 1.43; the “PER2::LUC luminescence” value (time after treatment 30 h) was 1.61 and 1.57.
Consider `Clc1ccc(Nc2nc3ccccc3c3nc(C4CCCCC4)[nH]c23)cc1Cl`, for which the “PER2::LUC luminescence” value (time after treatment 24 h) is 0.84 and the “PER2::LUC luminescence” value (time after treatment 30 h) was 0.867.
As to `Nc1ccc(-c2nc3ccc(-c4nc5ccc(N)cc5[nH]4)cc3[nH]2)cc1`, the “PER2::LUC luminescence” value came out at 0.876 (time after treatment 24 h) and 0.866 (time after treatment 30 h).
Consider `CCCCC[C@H](O)/C=C/[C@@H]1[C@@H](C/C=C\CCCC(=O)O)[C@H](O)C[C@H]1O`, for which the “PER2::LUC luminescence” value runs as follows: (time after treatment 24 h) 1.1; (time after treatment 30 h) 1.1.
